# Pol iota inh: DNA polymerase iota (human) inhibition; Pol iota fluorescent replication assay, 10 min; Q9UNA4; 390,000 tested, 1% active; AID 588590; Potency, µM (doses to about 115 µM), for the others: top-dose activity, negative = inhibition, most hits filed as inhibitors; also: potency is read from the fitted curve at half-maximal effect
#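 Fluorescent replication assay read twice, at 0 min and 10 min after adding 50 nM (final) substrate. Enzyme (10 nM) and compounds were first incubated 15 min at room temperature; enzyme-free buffer wells were negative controls.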
# POLB inh: DNA polymerase beta (human) inhibition. Pol beta primer extension/strand displacement, fluorescence kinetic. Potency, µM (titrated, usually from 114 µM), inactives show at the highest dose activity change, negative = inhibition, most hits filed as inhibitors. AID 485314. 340,000 tested, 1.3% active; also: potency is read from the fitted curve at half-maximal effect; % is scaled to controls: 0 for no effect and ±100 for the full control effect
#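 Values derive from four-parameter Hill fits of normalized kinetic data: reads at 0 and 10 min following addition of 50 nM substrate to 10 nM Pol beta preincubated 15 min with compound.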
# POLH inh: blocks human DNA polymerase eta activity; Q9Y253; recombinant Pol eta, fluorescent DNA replication assay; Potency, µM (series often up to 114 µM), inactives show at the top dose activity change, negative = inhibition, actives largely listed as inhibitors; 390,000 tested, 1.2% active; AID 588591; also: potency is read from the fitted curve at half-maximal effect; % is scaled to controls: 0 for no effect and ±100 for the full control effect
#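 Fluorescent replication assay: 50 nM final substrate added after a 15 min room-temperature compound preincubation with 10 nM enzyme. Signal taken at 0 min and again at 10 min.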
# WRN inhibitor: inhibitors of human WRN helicase; Potency, µM (top dose mostly 114 µM), inactives show top-dose activity change, negative = inhibition, hits mostly inhibitors; WRN helicase unwinding, fluorescent forked duplex, kinetic; Q14191; 360,000 tested, 0.46% active; also: potency is read from the fitted curve at half-maximal effect; % is scaled to controls: 0 for no effect and ±100 for the full control effect; nearly all actives have a fitted effect of over 55% in size
# Target sequence (Q14191 whole entry, looked up): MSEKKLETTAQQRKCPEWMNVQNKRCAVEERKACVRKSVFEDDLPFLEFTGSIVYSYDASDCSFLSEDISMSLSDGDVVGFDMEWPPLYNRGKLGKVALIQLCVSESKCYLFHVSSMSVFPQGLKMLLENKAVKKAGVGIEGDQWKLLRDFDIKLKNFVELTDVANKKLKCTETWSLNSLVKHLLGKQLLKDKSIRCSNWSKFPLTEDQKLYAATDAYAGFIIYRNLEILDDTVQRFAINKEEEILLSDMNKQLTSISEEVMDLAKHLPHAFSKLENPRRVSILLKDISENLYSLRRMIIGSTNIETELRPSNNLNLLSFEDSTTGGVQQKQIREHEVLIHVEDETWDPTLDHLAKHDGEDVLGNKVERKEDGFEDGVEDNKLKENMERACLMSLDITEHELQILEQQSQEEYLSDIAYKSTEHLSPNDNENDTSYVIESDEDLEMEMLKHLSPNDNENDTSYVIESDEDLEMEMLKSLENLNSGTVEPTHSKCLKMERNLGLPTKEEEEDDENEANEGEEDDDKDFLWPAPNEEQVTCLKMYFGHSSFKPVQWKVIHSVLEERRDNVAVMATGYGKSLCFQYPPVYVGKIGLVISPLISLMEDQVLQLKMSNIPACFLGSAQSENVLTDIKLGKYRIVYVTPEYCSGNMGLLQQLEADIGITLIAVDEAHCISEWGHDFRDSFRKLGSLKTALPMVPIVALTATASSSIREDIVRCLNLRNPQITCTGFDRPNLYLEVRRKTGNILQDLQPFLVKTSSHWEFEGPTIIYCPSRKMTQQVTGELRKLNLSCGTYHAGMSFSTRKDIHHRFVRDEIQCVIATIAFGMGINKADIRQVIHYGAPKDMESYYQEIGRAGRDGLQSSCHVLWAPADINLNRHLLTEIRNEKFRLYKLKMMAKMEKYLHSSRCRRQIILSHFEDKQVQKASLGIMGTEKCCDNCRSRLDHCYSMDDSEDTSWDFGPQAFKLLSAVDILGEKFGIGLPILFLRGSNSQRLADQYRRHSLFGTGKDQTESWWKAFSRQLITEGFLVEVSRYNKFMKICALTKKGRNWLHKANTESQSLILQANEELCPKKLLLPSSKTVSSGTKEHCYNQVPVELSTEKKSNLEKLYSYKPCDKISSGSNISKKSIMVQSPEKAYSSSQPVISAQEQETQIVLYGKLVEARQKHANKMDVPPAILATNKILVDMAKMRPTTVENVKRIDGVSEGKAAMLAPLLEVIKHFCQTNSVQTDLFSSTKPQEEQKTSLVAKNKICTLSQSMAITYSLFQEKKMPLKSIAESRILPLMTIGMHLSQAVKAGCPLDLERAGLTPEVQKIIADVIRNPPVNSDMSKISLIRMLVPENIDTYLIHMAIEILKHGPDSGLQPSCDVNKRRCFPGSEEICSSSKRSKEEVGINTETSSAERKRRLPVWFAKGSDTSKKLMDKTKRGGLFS
#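 Screening of the MLSMR collection measured strand separation of a quenched forked DNA duplex (100 nM) by 20 nM WRN with 2 mM ATP, all final. Compounds were preincubated with enzyme 15 min at room temperature.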
# Pol kappa inh: inhibitors of human DNA polymerase kappa | Q9UBT6 | purified Pol kappa, fluorescent DNA synthesis assay, 10 min | Potency, µM (highest dose often 107 µM), without a hit: top-dose activity, negative = inhibition, usual class: inhibitors | 400,000 tested, 0.53% active | AID 588579; also: potency is read from the fitted curve at half-maximal effect; % is scaled to controls: 0 for no effect and ±100 for the full control effect
#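 Inhibition of 10 nM Pol kappa is measured by a fluorescent read-out at 0 and 10 min following addition of 50 nM substrate (final), with a 15-min room-temperature compound preincubation.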
# PI5P4Ka inh: blocks human PI5P4K alpha kinase activity. P48426. PI5P4Kalpha enzyme, ADP-Glo luminescence, 60 min; stronger effect = lower value. max response, %. 330,000 tested, 1.2% active; active = max response of -50% or lower; inconclusive = between -30% and -50%; inactive = -30% or higher; also: value at the top dose of about 77 µM; % is scaled to controls: 0 for no effect and ±100 for the full control effect
#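 Reactions run in 0.038 M HEPES pH 7.4, 0.28 mM EGTA, 0.1% CHAPS and 5% DMSO, with PI5P4Kalpha, substrate, compound and 5 microM ATP final, one hour at room temperature. Readout is ADP-Glo luminescence.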
# * = called active by the depositor; ? = inconclusive; nt = no result given; ! = a repeat was not active; [ ] = remark or other dose. Sampled rows, rich in hits. Any-hit rate of the full collection: about 2.8%. Unless noted, calls follow the shape of the dose curve; as a rule, active = well fitted curve in the direction sought with a large enough effect; inconclusive = small, poorly fitted or top-dose-only effect, or another doubt; inactive = no such curve, though single readings can be large; an effect the other way counts as inactive or inconclusive.
SMILES,Pol iota inh,POLB inh,POLH inh,WRN inhibitor,Pol kappa inh,PI5P4Ka inh
Cc1[nH]c(=O)c(C#N)c(C)c1CCC(=O)NCc1ccc(Cl)cc1,17%,31%,0%,-2%,-20%,-4
COc1ccc(OC(=O)c2cn(-c3cccc(OC)c3)c(=O)c3ccccc23)cc1,16%,-21%,-17%,nt,-2%[60.1 µM],nt
O=C(COC(=O)/C=C/c1ccco1)Nc1ccccc1,?,22µM*,?,2%[11.6 µM],-32%,-18
Cn1cc(-c2ccc(C(=O)Nc3cccc(Oc4ccccc4)c3)c3occc23)cn1,nt,nt,nt,-4%,nt,-2
COc1ccc(OC)c(S(=O)(=O)NCCc2sc(-c3ccc(C)cc3)nc2C)c1,20%,-6%,-18%,nt,0%[60.1 µM],nt
O=C(O)c1ccc(OCc2ccc(C(=O)O)o2)cc1,9%,?,32µM*,19%,-7%,-16
Fc1ccc(-[n+]2nc(Nc3ccccc3)sc2-c2c(Cl)cccc2Cl)cc1,?,40%,-30%,-2%,1%,-14
COc1ccc(N2CCN(C(=O)COC(=O)c3ccc(C)o3)CC2)cc1,-8%,nt,-3%,7%,-8%,-6
Cc1ccc(C(=O)CC2(O)C(=O)Nc3ccccc32)s1 (stereo unspecified),1%,-19%,-14%,7%,1%,-55*
COc1cc(OC)c(OC)cc1/C=c1\[nH]c(=O)/c(=C/c2cc(OC)c(OC)cc2OC)[nH]c1=O,11%,nt,nt,nt,12%,nt
COc1ccc(Cl)cc1NC(=O)CSc1nc(NS(=O)(=O)c2ccccc2)cc(=O)[nH]1,-19%,33%,-8%,-5%[57.1 µM],-6%,-17
C=CC(C)n1c(Br)nc2c1c(=O)[nH]c(=O)n2C (stereo unspecified),66%,1%,-19%,0%,-5%,-4
O=C(Nc1cccc(C(F)(F)F)c1)c1cc2nc(-c3ccc4c(c3)OCO4)cc(C(F)(F)F)n2n1,11%,38%,-13%,nt,0%,nt
CC(C)CCN1C(=O)c2ccc(C(=O)Nc3cc(C(=O)O)cc(C(=O)O)c3)cc2C1=O,129%,-2%,-20%,-7%,4%,-6
O=c1cc(-c2ccc(O)cc2)oc2ccc(O)cc12,35%,23%,-10%,-11%,-9%[60.1 µM],-25
COc1ccc(CNC(=O)CCc2c(C)c3cc4c(C)coc4cc3oc2=O)cc1,?,1%,12%,nt,10%,nt
CCOC(=O)C1CCCN(C2=NC(=O)/C(=C/c3ccc(OC)cc3OC)S2)C1 (stereo unspecified),14%,15%,-21%,-7%,-9%,-79*
Cc1cccc(CNc2ncncc2-c2cccc(NS(C)(=O)=O)c2)c1,nt,nt,nt,nt,0%[60.1 µM],nt
Cn1cnc([N+](=O)[O-])c1S(=O)(=O)Oc1ccc(Cl)cc1,?,nt,2%,35µM*,3%,-3
O=c1cc(-c2ccc(O)c(O)c2)oc2cc(OC3OC(CO)C(O)C(O)C3O)cc(O)c12 (stereo unspecified),nt,nt,nt,nt,0.89µM*,nt
CCc1ccccc1NC(=O)c1ccc2c(c1)nnn2C1CCCC1,21%,-1%,0%,nt,-9%,nt
O=C(CSc1ncccc1C(=O)O)Nc1ccc2c(c1)OCCO2,17%,?,-3%,10%,-1%,-52*
COCCn1c(SCC(=O)NCc2ccco2)nc2cccnc21,?,45µM*,?,-16%,-21%,-10
N#Cc1nccnc1S(=O)(=O)c1cccs1,148%,-6%,-10%,50µM*,-4%,-7
N#Cc1c(N)nc2c3c(sc(=N)c2c1N)NC(=O)CC3c1c(F)cccc1Cl (stereo unspecified),27%,27%,?,-26%,-17%,-67*
O=C(CN1CCCCCCC1)N/N=C/c1ccc([N+](=O)[O-])o1,45µM*,?,?,-15%[11.6 µM],?,0
